This excerpt belongs to a sample that is enriched for hits.
GoLoco inh red = blocks human Gai1 binding to RGS12 GoLoco peptide, red readout | P63096 | Gai1:RGS12 GoLoco peptide FP, rhodamine, 10 min | Potency, µM (doses to about 61.6 µM), most hits filed as inhibitors | hit rate 0.44% among 230,000 | AID 880; active = well fitted inhibition curve with a large enough effect, not every such curve was filed as active; inactive = no such curve, though single readings can be large or run the other way; note: nearly all actives have a fitted effect of over 30% in size
L3MBTL1 inh-1 = blocks human L3MBTL1 | hit rate 0.66% among 230,000 | Q9Y468 | Potency, µM (titrated, usually from 57.1 µM), actives largely listed as inhibitors | AlphaScreen L3MBTL1–H3K9me1 peptide binding; note: nearly all actives have a fitted effect of over 60% in size
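L3MBTL1 (50 nM) pre-complexed 30 min with biotinylated H3(1-15)K9me1 peptide (75 nM), then compounds added for 30 min at room temperature; AlphaScreen streptavidin donor/nickel chelate acceptor beads (10 ug/mL final) read after 30 min dark incubation.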
RECQ1 inh-1 = inhibitors of human RECQ1 DNA helicase. RECQ1 DNA unwinding, red fluorescence kinetic read. hit rate 0.54% among 240,000. Potency, µM (top dose mostly 57.3 µM), actives largely listed as inhibitors; note: nearly all actives have a fitted effect of over 30% in size
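RECQ1T1 50 nM; forked duplex (20 bp + 30-nt ss tails) 200 nM, ATP 2 mM final; pH 8.0, 2 mM MgCl2, 2.5 ug/ml poly(dI-dC); 15 min compound preincubation; discontinuous kinetic read over 2 h at RT.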
APE1 inh-1 = APE1 (human) endonuclease inhibition | P27695 | recombinant APE1, TAMRA/BHQ-2 abasic DNA cleavage fluorescence | Potency, µM (series often up to 65.8 µM), most hits filed as inhibitors | hit rate 0.35% among 350,000; note: nearly all actives have a fitted effect of over 55% in size
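Compound pre-exposure to 0.75 nM APE1, 15 min at ambient temperature. Reaction initiated with 50 nM TAMRA/BHQ-2 THF substrate, read immediately in kinetic mode, 525 nm excitation, 598 nm emission.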
BLM inh-1 = inhibitors of human Bloom syndrome helicase BLM; P54132; recombinant BLM DNA unwinding, fluorescence dequenching; Potency, µM (doses to about 56.1 µM), actives largely listed as inhibitors; hit rate 0.2% among 350,000; AID 2528; note: nearly all actives have a fitted effect of over 35% in size
JMJD2E inh = JMJD2E (human) inhibition | B2RXH2 | JMJD2E catalytic domain, FDH-coupled NADH fluorescence (FDH is formaldehyde dehydrogenase) | Potency, µM (titrated, usually from 57.1 µM), hits mostly inhibitors | hit rate 1.6% among 230,000; active = well fitted inhibition curve with a large enough effect, not every such curve was filed as active; inconclusive = small, poorly fitted or top-dose-only effect, or another doubt; inactive = no such curve, though single readings can be large or run the other way; note: nearly all actives have a fitted effect of over 50% in size
DNA dye displace = displaces fluorescent dye from DNA, flagging APE1 artifacts; shares compounds with APE1 inh-1; DNA fluorescent dye displacement counterscreen, fluorescence; Potency, µM (doses to about 28.5 µM), most hits filed as inhibitors; hit rate 7% among 480;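 note: loss of thiazole orange fluorescence as the dye is displaced from duplex DNA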
EndoIV counter = blocks E. coli endonuclease IV DNA cleavage. shares compounds with APE1 inh-1. E. coli Endo IV, fluorogenic AP-site DNA cleavage. Potency, µM (top dose mostly 27.1 µM), most hits filed as inhibitors. hit rate 4% among 560. AID 2565
APE1 inh-2 = APE1 (human) endonuclease inhibition, confirmation; shares compounds with APE1 inh-1; purified APE1, fluorogenic abasic-site DNA cleavage; Potency, µM (highest dose often 57.1 µM), most hits filed as inhibitors; hit rate 44% among 750; note: nearly all actives have a fitted effect of over 30% in size
APE1 FP inh = compounds that displace a DNA probe from human APE1; APE1 binding to TAMRA-labelled double-stranded DNA, fluorescence polarization displacement; shares compounds with APE1 inh-1; Potency, µM (highest dose often 28.5 µM), actives largely listed as inhibitors; hit rate 7% among 480
BLM inh-2 = confirmation of inhibitors of human Bloom syndrome helicase BLM; shares compounds with BLM inh-1; BLM DNA unwinding, fluorescence quenching, biochemical; Potency, µM, actives largely listed as inhibitors; hit rate 40% among 220;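 note: strand separation dequenches TAMRA so unwinding raises red fluorescence; series mostly up to about 69 µM; nearly all actives have a fitted effect of over 45% in size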
RECQ1 inh-2 = blocks human RECQ1 DNA unwinding | shares compounds with RECQ1 inh-1 | recombinant RECQ1 DNA unwinding, red fluorescence | Potency, µM (titrated, usually from 119 µM), most hits filed as inhibitors | hit rate 15% among 1,100; note: nearly all actives have a fitted effect of over 50% in size
L3MBTL1 inh-2 = validation of human L3MBTL1 methyl-lysine binding inhibitors; shares compounds with L3MBTL1 inh-1; L3MBTL1 methyl-lysine binding inhibition, biochemical qHTS; Potency, µM, actives largely listed as inhibitors; hit rate 91% among 500; AID 540279; note: nearly all actives have a fitted effect of over 70% in size
AlphaScreen ctr2 = interferes with AlphaScreen signal in L3MBTL1 counterscreen; Potency, µM (series often up to 57.1 µM), most hits filed as inhibitors; shares compounds with L3MBTL1 inh-1; 500 tested, under 10 active; AlphaScreen counterscreen, signal inhibition
Large screens that a line does not name were inactive (follow-up assays come after a bar, where shown). Unless noted, calls come from the whole dose curve; as a rule, active = well fitted curve in the direction sought with a large enough effect; inconclusive = small, poorly fitted or top-dose-only effect, or another doubt; inactive = no such curve, though single readings can be large; an effect the other way counts as inactive or inconclusive.

CCOC(=O)CNS(=O)(=O)c1cc(-c2nn(C)c(=O)c3ccccc23)ccc1C	L3MBTL1 inh-1 28.2µM, APE1 inh-1 35.5µM | DNA dye displace inactive | EndoIV counter inactive | APE1 inh-2 10µM | APE1 FP inh inactive | L3MBTL1 inh-2 inconclusive | AlphaScreen ctr2 inconclusive
COc1ccc(Cc2nnc(NC(=O)Cc3cccs3)s2)cc1OC	L3MBTL1 inh-1 6.31µM, RECQ1 inh-1 20µM, APE1 inh-1 28.2µM, BLM inh-1 inconclusive | DNA dye displace inconclusive | EndoIV counter inactive | APE1 inh-2 2µM | APE1 FP inh inactive | RECQ1 inh-2 inconclusive | L3MBTL1 inh-2 10.6 | AlphaScreen ctr2 inactive
Cc1ccc(Cl)cc1-n1ncc2c(Nc3cccc(C)c3C)ncnc21	none (no result: GoLoco inh red, L3MBTL1 inh-1, RECQ1 inh-1, APE1 inh-1, JMJD2E inh)
CC(=O)NC(c1ccc(C)cc1)c1cc(Cl)c2cccnc2c1O (stereo not drawn)	none (no result: GoLoco inh red, RECQ1 inh-1, JMJD2E inh)
N#C/C(=C\c1ccc(O)c(O)c1)C(=O)c1ccc(O)c(O)c1	L3MBTL1 inh-1 0.501µM, RECQ1 inh-1 1.58µM, APE1 inh-1 0.0947µM, JMJD2E inh 2.51µM (no result: BLM inh-1) | EndoIV counter inconclusive | APE1 inh-2 0.199µM | L3MBTL1 inh-2 0.0752 | AlphaScreen ctr2 inconclusive
N#CC(C#N)=Cc1cccn1-c1ccc(C(=O)O)cc1	L3MBTL1 inh-1 2µM, RECQ1 inh-1 25.1µM, APE1 inh-1 12.6µM | DNA dye displace inactive | EndoIV counter inactive | APE1 inh-2 35.5µM | APE1 FP inh inactive | L3MBTL1 inh-2 2.99 | AlphaScreen ctr2 inactive
Cc1cc2c(NC(=O)Nc3ccccc3)cccc2nn1	RECQ1 inh-1 inconclusive, APE1 inh-1 inconclusive, JMJD2E inh inconclusive | RECQ1 inh-2 inactive
C[C@H](CCC(=O)NCC(=O)O)C1CC[C@H]2[C@H]3C(C[C@H](O)[C@]12C)[C@@]1(C)CC[C@@H](O)C[C@H]1C[C@H]3O (stereo partly drawn)	none (no result: L3MBTL1 inh-1, BLM inh-1, JMJD2E inh)
Cc1ccc(NC(=O)CN2C(=O)N/C(=C\c3cccn3-c3cccc(C(=O)O)c3)C2=O)cc1	L3MBTL1 inh-1 10µM, RECQ1 inh-1 inconclusive, APE1 inh-1 3.55µM | DNA dye displace inactive | EndoIV counter inactive | APE1 inh-2 14.1µM | APE1 FP inh 14.1µM | L3MBTL1 inh-2 2.12 | AlphaScreen ctr2 inactive
N#Cc1c(NC(=O)CSc2ncnc3sccc23)oc(-c2ccco2)c1-c1ccco1	L3MBTL1 inh-1 12.6µM, RECQ1 inh-1 25.1µM, APE1 inh-1 inconclusive, BLM inh-1 20µM | DNA dye displace 10µM | EndoIV counter inactive | APE1 inh-2 inconclusive | APE1 FP inh inactive | L3MBTL1 inh-2 16.8 | AlphaScreen ctr2 inactive
CSc1nc(NCCOCCO)c2sc3nc(-c4ccco4)c4c(c3c2n1)CCC4	L3MBTL1 inh-1 5.62µM, RECQ1 inh-1 25.1µM, APE1 inh-1 31.6µM, BLM inh-1 25.1µM, JMJD2E inh inconclusive | DNA dye displace 12.6µM | EndoIV counter inactive | APE1 inh-2 12.6µM | APE1 FP inh inactive | BLM inh-2 inconclusive | RECQ1 inh-2 inconclusive | L3MBTL1 inh-2 2.67 | AlphaScreen ctr2 inactive
O=C(N/N=C/c1c[nH]c2ccc(Br)cc12)c1ccncc1	BLM inh-1 inconclusive | APE1 inh-2 inactive

Bioassay records (PubChem BioAssay)
